These results are taken from PubChem BioAssay (NCATS).

In assay [1] the target is Estrogen receptor (Homo sapiens) (UniProt P03372). The experiment in a line: qHTS assay for small molecule antagonists of estrogen receptor alpha signaling (AID 588513; active = well fitted curve in the direction sought with a large enough effect in the signal ratio, with a control signal flat, not every such curve was filed as active; the % refers to the signal ratio; also: % is scaled to controls: 0 for no effect and ±100 for the full control effect). In a few lines: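 Cells were plated at 5000/well and incubated 4 h at 37 C. Compounds were added as 1:2 dilution series, duplicates. 17-beta-estradiol (0.5nM final) was added for 18 h before CCF4 detection.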
For orientation: qHTS replaces the single test concentration by a dilution series.

Assay [2] shares this target. The experiment in a line: qHTS assay for small molecule agonists of estrogen receptor alpha signaling (AID 588514; calls by dose curve;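 also: 0% = vehicle only and 100% = reference agonist; nearly all actives have a fitted effect of over 70% in size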). Put shortly:
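Cells were plated at 5000/well, incubated 4 hrs at 37 C, dosed with compound titration series, incubated 18 hrs at 37 C, loaded with CCF4 dye for 2 hrs at RT, then fluorescence was read.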

The target in assay [3] is Glucocorticoid receptor (Homo sapiens) (UniProt P04150). Nature of the assay: qHTS assay for small molecule agonists of glucocorticoid receptor signaling (AID 588532; active = well fitted curve in the direction sought with a large enough effect in the signal ratio, with a control signal flat; the % refers to the signal ratio;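 also: 100% = dexamethasone at 0.1 µM and 0% = DMSO only wells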). To be noted: HeLa MMTV-bla, beta-lactamase ratio, agonist, 18 h; stronger effect = higher value; percent of dexamethasone control, DMSO zero. In a few lines:
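Titration series, up to 92 uM, applied to GRE-bla HeLa cells for 18 h at 37 C. Detection by CCF4 FRET substrate after 2 h at RT.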

The target is the same in assay [4]. Nature of the assay: qHTS assay for small molecule antagonists of glucocorticoid receptor signaling (AID 588533; active = well fitted inhibition curve with a large enough effect in the signal ratio, with a control signal flat, not every such curve was filed as active; the % refers to the signal ratio;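 also: cells stimulated with 2 nM dexamethasone as agonist; % is scaled to controls: 0 for no effect and ±100 for the full control effect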). Put shortly:
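Antagonist-mode qHTS: compound titrations added to GRE-bla HeLa cells, then dexamethasone 2 nM final; 18 h, 37 C. CCF4 FRET fluorescence normalized to dexamethasone and DMSO; IC50 from Hill fit.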

Assay [5] can be described thus: qHTS assay for small molecule antagonists of peroxisome proliferator-activated receptor delta signaling (AID 588535; active = well fitted inhibition curve with a large enough effect in the signal ratio, with a control signal flat, not every such curve was filed as active; the % refers to the signal ratio;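 as to max response: cells co-treated with a PPAR-delta agonist as stimulator during compound exposure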). To be noted: HEK293T PPARd-UAS-bla, beta-lactamase FRET ratio, 18 h; 460 nm channel. Put shortly: (§1)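 Reporter: UAS-bla under PPAR-delta response element, HEK293T host. Medium: 2% charcoal/dextran FBS. Dosing: titration, 18 hrs, 37 C. Detection: CCF4, 2 hrs RT, 405 ex/460 and 530 em.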

Assay [6] addresses Peroxisome proliferator-activated receptor delta (Homo sapiens) (UniProt Q03181). Described as above. Put shortly: as §1
The nature of assay [7]: qHTS assay for small molecule agonists of retinoid X receptor alpha signaling (AID 588544; calls by dose curve; also: potency is read from the fitted curve at half-maximal effect;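 as to activation: 0% = DMSO basal wells and 100% = reference agonist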). The conditions noted are these: HEK293T RXRa-UAS-bla, beta-lactamase reporter, 18 h; 530 nm emission.
The target in assay [8] is Retinoic acid receptor RXR-alpha (Homo sapiens) (UniProt P19793). The description is as above.
Assay [9] deals with Thyroid hormone receptor beta (Homo sapiens) (UniProt P10828). Nature of the assay: qHTS assay for small molecule agonists of thyroid hormone receptor beta signaling (AID 588545; calls by dose curve;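 also: 0% = DMSO only and 100% = 10 nM T3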). In a few lines: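 Stimulation of a TR-driven beta-lactamase reporter was quantified in GripTite HEK 293 cells. Compound series ran for 18 hrs; curves were normalized to T3 and DMSO controls and fitted to yield EC50.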

The nature of assay [10]: qHTS assay for small molecule antagonists of retinoid X receptor alpha signaling (AID 588546; active = well fitted inhibition curve with a large enough effect in the signal ratio, with a control signal flat, not every such curve was filed as active; the % refers to the signal ratio;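 also: cells stimulated with 9-cis-retinoic acid as agonist; % is scaled to controls: 0 for no effect and ±100 for the full control effect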). To be noted: HEK293T RXRa-UAS-bla, beta-lactamase ratio, antagonist mode; measured here: W530 green channel, cytotoxicity proxy. Put shortly:
(§2)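 Beta-lactamase reporter inhibition, read as CCF4 fluorescence ratio (ex 405, em 460/530 nm) after 2 h at RT. HEK293T UAS-bla cells, 2500/well, were stimulated with 9-cis-RA at 500 or 100 nM final alongside test compound for 18 h at 37 C.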

The target in assay [11] is Retinoic acid receptor RXR-alpha (Homo sapiens) (UniProt P19793). The assay is described as above. The conditions noted are these: HEK293T RXRa-UAS-bla, beta-lactamase ratio, antagonist mode. Put shortly:
as §2

A short description of assay [12]: qHTS assay for small molecule activators of the nuclear factor-kappa B (NF-kB) signaling pathway (AID 651749; active = well fitted activation curve with a large enough effect in the signal ratio; the % refers to the signal ratio; also: series mostly up to about 77 µM; % of control where 0% means no effect). To be noted: NF-kB-bla ME-180 cells, beta-lactamase FRET ratio, 16 h; activation: stronger effect = higher value. In a few lines: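 Screening used 2,000 ME-180 reporter cells per well exposed to pinned compound (23 nL) or DMSO; after 16 hr at 37C, beta-lactamase expression under NF-kB control was assessed through FRET.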

Assay [13] is described as follows: qHTS assay for environmental chemicals that activate the Aryl hydrocarbon Receptor (AhR) signaling pathway (AID 651777). Also: % of control where 0% means no effect; nearly all actives have a fitted effect of over 15% in size. The conditions noted are these: 1A2-DRE human hepatoma cells, luciferase, 24 h; activation: stronger effect = higher value. In a few lines: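 Concentration–response screening used 1,200 1A2-DRE cells per well, 24 hr compound exposure (37 C, 5% CO2), and One-Glo luminescence as the AhR-driven CYP1A2 reporter signal.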

The nature of assay [14]: qHTS assay for cell viability of HEK293 cells (AID 743288). Also: % is scaled to controls: 0 for no effect and ±100 for the full control effect; nearly all actives have a fitted effect of over 50% in size. The conditions noted are these: ATP luminescence (CellTiter-Glo), 18 h; max response: stronger effect = lower value. Put shortly: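 The Tox21 protocol used parental HEK293 cells treated for 18 h at 37 C with compounds delivered by pintool; ATP-coupled luminescence after 30 min at room temperature gave viability.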
Assay [15] is described as follows: qHTS assay for cell viability of the p53RE-bla HCT-116 cell line (AID 743292). Also: % is scaled to controls: 0 for no effect and ±100 for the full control effect; nearly all actives have a fitted effect of over 55% in size. Put shortly: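 Compound-exposed HCT-116 (p53RE-bla) cells, 4,000 per well, were kept 16 h at 37 C following a 5 h preincubation. Cell number was estimated from total ATP by CellTiter-Glo luminescence read after 30 min at room temperature.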
The target in assay [16] is Nuclear receptor subfamily 1 group I member 2 (Rattus norvegicus) (UniProt Q9R1A7). The experiment in a line: qHTS assay for small molecule activators of the rat pregnane X receptor (rPXR) signaling pathway (AID 651751; call rule not given here; also: 0% is about no effect). To be noted: rPXR reporter cells, luciferase (One-Glo), 24 h.
Assay [17] in a line: qHTS assay for small molecule activators of the human pregnane X receptor (PXR) signaling pathway (AID 720659; call rule not given here; also: 0% is about no effect).
Assay [18] addresses Peroxisome proliferator-activated receptor alpha (Homo sapiens) (UniProt Q07869). The experiment in a line: qHTS assay for small molecule agonists of the peroxisome proliferator-activated receptor alpha (PPARalpha) signaling pathway (AID 651778). Also: % of control where 0% means no effect. To be noted: PathHunter PPARalpha complementation, chemiluminescence, 6 h; max response: stronger effect = higher value. Put shortly: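 Cells plated at 2,000/well and held overnight at 37 C, 5% CO2, then compound added by pin tool for 6 hr; after PathHunter detection reagent and 60 min at room temperature, chemiluminescence from enzyme complementation was read.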

Assay [19] in a line: qHTS assay for small molecule agonists of the antioxidant response element (ARE) signaling pathway measured by Nrf2-dependant transcriptional activity - cell viability counter screen (AID 720653; active = well fitted curve in the direction sought with a large enough effect in the repeat runs; an effect the other way counts as inactive or inconclusive; also: % is scaled to controls: 0 for no effect and ±100 for the full control effect). To be noted: ARE-bla HepG2 viability, CellTiter-Glo ATP luminescence, 16 h; max response: stronger effect = lower value. In a few lines: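 ARE-bla HepG2 cells (2,000/well) rested 5 hrs at 37C/5% CO2, then exposed to compounds in DMSO for 16 hrs. Viability was read in the same wells as intracellular ATP by luminescence, 30 min at room temperature after reagent addition.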

A short description of assay [20]: qHTS assay for small molecule agonists of the antioxidant response element (ARE) signaling pathway measured by Nrf2-dependant transcriptional activity (AID 720636; active = well fitted curve in the direction sought with a large enough effect in the repeat runs; an effect the other way counts as inactive or inconclusive; also: % of control where 0% means no effect). In a few lines:
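Attachment 6 hr at 37 C, then compound versus DMSO vehicle for 16 hr in ARE-luc HepG2 cells (1% dialyzed FBS); luminescence recorded 30 min after ONE-Glo addition at room temperature.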

Results filed as inconclusive are left out. Active and inactive are the calls of the source. Unless noted, calls follow the shape of the dose curve; as a rule, active = well fitted curve in the direction sought with a large enough effect; inconclusive = small, poorly fitted or top-dose-only effect, or another doubt; inactive = no such curve, though single readings can be large; an effect the other way counts as inactive or inconclusive.

Chain of Peroxisome proliferator-activated receptor delta (Homo sapiens) (Q03181 whole entry, looked up): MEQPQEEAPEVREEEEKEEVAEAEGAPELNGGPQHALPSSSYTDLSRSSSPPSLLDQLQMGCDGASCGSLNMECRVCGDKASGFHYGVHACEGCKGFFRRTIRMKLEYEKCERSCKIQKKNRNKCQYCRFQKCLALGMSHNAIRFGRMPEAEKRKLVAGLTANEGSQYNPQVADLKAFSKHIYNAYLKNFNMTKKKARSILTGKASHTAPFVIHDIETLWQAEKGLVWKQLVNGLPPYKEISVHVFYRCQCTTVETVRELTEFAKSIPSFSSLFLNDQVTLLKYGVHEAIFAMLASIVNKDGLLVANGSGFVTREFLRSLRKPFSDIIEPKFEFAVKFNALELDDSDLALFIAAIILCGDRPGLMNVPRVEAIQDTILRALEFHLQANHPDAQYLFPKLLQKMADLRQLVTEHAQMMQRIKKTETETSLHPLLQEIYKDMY
Chain of Glucocorticoid receptor (Homo sapiens) (P04150 whole entry, looked up): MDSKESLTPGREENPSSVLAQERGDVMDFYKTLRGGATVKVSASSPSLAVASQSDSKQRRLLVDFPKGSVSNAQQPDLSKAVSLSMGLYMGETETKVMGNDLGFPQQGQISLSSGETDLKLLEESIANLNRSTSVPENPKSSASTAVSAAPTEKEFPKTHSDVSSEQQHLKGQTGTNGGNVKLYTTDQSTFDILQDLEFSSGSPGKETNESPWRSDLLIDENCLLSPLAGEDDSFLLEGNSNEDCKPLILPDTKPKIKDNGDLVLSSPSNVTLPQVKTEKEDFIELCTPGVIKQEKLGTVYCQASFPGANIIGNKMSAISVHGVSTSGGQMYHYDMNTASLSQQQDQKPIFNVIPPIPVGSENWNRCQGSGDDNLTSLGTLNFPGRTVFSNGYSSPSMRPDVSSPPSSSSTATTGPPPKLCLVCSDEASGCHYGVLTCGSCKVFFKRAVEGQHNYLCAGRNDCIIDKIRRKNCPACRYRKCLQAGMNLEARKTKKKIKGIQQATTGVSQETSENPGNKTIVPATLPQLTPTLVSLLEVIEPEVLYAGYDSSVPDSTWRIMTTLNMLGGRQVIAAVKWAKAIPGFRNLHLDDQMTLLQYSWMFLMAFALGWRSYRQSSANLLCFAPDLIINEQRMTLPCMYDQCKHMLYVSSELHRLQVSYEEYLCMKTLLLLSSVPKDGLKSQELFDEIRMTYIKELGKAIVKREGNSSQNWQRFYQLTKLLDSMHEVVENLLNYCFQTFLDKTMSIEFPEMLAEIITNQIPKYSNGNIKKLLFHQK
Chain of Estrogen receptor (Homo sapiens) (P03372 whole entry, looked up): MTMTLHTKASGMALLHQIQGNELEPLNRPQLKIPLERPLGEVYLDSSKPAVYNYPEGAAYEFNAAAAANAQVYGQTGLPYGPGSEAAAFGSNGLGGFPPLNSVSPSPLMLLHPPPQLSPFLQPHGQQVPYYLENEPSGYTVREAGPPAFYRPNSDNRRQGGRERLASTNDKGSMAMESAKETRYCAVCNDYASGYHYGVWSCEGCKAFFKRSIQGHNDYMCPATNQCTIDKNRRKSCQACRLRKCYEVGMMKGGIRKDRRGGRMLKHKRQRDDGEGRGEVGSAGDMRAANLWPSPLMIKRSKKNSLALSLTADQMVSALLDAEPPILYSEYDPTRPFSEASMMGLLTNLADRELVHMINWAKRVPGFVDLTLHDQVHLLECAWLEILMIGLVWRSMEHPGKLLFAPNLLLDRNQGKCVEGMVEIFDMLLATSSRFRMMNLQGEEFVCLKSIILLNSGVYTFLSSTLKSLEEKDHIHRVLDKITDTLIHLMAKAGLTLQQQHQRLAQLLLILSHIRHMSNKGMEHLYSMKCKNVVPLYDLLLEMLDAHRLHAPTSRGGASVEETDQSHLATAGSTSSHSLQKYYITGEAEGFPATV
Chain of Nuclear receptor subfamily 1 group I member 2 (Rattus norvegicus) (Q9R1A7 whole entry, looked up): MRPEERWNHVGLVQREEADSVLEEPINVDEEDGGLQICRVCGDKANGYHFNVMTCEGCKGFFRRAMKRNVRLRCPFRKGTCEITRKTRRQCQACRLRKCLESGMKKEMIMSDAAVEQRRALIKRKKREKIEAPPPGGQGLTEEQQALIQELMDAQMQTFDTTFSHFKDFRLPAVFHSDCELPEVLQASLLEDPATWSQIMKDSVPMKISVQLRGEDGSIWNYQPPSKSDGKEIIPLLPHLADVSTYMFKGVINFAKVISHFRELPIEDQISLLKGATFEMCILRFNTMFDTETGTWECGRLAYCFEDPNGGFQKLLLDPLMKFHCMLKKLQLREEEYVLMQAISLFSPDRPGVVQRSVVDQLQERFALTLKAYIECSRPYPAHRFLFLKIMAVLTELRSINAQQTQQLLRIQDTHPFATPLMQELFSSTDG
Chain of Thyroid hormone receptor beta (Homo sapiens) (P10828 whole entry, looked up): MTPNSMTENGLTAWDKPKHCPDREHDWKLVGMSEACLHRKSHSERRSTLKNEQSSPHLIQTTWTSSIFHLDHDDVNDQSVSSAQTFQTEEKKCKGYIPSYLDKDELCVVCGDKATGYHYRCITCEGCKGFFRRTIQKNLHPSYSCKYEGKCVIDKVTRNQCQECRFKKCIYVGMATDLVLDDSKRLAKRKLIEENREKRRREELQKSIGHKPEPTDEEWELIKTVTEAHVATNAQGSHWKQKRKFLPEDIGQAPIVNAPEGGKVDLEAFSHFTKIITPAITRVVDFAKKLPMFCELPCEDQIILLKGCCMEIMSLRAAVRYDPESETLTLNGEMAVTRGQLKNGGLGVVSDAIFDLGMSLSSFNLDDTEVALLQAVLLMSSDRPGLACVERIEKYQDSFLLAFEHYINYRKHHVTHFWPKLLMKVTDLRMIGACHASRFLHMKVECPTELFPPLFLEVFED
Chain of Peroxisome proliferator-activated receptor alpha (Homo sapiens) (Q07869 whole entry, looked up): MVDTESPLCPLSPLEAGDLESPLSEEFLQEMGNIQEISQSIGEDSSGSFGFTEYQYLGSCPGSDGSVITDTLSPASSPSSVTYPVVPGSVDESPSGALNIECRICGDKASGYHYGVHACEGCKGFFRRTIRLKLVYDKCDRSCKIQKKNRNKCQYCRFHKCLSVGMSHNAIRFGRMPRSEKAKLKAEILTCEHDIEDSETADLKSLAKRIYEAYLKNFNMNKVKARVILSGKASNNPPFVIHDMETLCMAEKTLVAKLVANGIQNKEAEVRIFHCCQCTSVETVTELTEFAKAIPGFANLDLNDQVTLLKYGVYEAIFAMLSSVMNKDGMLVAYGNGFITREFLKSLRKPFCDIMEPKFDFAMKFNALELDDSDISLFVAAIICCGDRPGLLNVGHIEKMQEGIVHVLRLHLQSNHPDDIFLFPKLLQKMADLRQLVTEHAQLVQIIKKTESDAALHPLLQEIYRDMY
Chain of Retinoic acid receptor RXR-alpha (Homo sapiens) (P19793 whole entry, looked up): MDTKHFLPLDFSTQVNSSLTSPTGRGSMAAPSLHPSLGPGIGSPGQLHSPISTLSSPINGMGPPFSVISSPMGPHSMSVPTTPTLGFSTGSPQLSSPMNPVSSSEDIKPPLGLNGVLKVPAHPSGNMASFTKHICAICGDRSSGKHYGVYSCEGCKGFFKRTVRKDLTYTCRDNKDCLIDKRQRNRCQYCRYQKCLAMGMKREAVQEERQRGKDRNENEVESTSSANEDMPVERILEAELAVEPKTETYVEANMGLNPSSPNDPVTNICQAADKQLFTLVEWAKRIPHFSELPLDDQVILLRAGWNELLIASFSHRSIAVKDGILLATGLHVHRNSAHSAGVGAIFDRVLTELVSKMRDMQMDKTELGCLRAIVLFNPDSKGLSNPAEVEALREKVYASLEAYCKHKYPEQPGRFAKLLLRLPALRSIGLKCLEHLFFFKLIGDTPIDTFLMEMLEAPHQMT

Turning to `CCC(=O)OCCc1ccccc1`, the Potency result in assay [1], in assay [2], in assay [4], in assay [6], in [8] and in assay [9] was “inactive” each time. Also, the Potency result in assay [15] was “inactive”. Further, the activation in assay [3] was -12.1% (inactive); in assay [12], 1.34% (inactive); in assay [13] it was 2.12% (inactive). For the same compound, the max response was 20.5% in assay [5]; -7.14% in assay [7]; -6.4% in assay [10]; 3.85% (inactive) in assay [11]; -5.25% (inactive) in assay [14]; -2.51% (inactive) in [16]. The result in [17] was inactive.

As for `CC(C)c1ccc2cc(C(C)C)ccc2c1`, the Potency result in [1], in assay [2] and in [9] was “inactive” in each case. The activation in assay [3] was -1.13% (inactive); in assay [12], -0.342% (inactive); in assay [13], 1.48% (inactive). The max response was -11.7% in assay [10]; -6.87% (inactive) in assay [11]; -0.981% (inactive) in assay [18]; 7.43% (inactive) in [19]; -0.947% (inactive) in assay [14]; 1.57% (inactive) in [16]. Also, the compound was classed as inactive in [17].

Regarding `CNc1nc(=O)n(C2CCCCC2)c(=O)n1C`, the Potency entry in assay [1], in [2], in assay [4], in assay [6], in assay [8] and in [9] was “inactive” each time. Moreover, the Potency result in assay [20] and in assay [15] was “inactive” in each case. Also, the activation was -5.96% (inactive) in assay [3] and -1.72% (inactive) in [12]. Also, the max response is 8.32% in assay [5]; -10.1% in [7]; -10.4% in assay [10]; 4.07% (inactive) in assay [11]; -0.955% (inactive) in assay [18]; 3.71% (inactive) in [19]. In addition, the max response in assay [14] is -6.85% (inactive); in assay [16], -0.0446% (inactive). The result in assay [17] was inactive.

With `CC(C)c1ccc(C(C)C)cc1`, the Potency entry in [1], in assay [2], in assay [4], in [8], in [9] and in assay [20] was “inactive” in each case. The Potency result in assay [15] was “inactive”. Moreover, the results for the activation in assay [3] and in assay [13] were 1.07% (inactive) and 0.903% (inactive), respectively. For the same compound, the max response is -15.2% in [7]; -15.9% in assay [10]; 2.58% (inactive) in assay [19]; 4.22% (inactive) in [14]; -0.628% (inactive) in assay [16]. Moreover, the compound was called inactive in [17].

For the compound `CCCCCCCCCCCCCCCCCCN`, the Potency entry in assay [1], in assay [2], in assay [4], in [6] and in assay [9] was “inactive” each time. Besides, the activation is -6.46% (inactive) in assay [3], 0.495% (inactive) in [12] and 0.284% (inactive) in assay [13]. The max response is 13.6% in assay [5]; -24% in assay [7]; -8.83% in assay [10]; 4.01% (inactive) in assay [11]; 0.121% (inactive) in [18]; -7.69% (inactive) in assay [19]. In addition, the results for the max response in assay [14] and in assay [16] were 4.92% (inactive) and -2.88% (inactive), respectively. Besides, the Potency in assay [8] is 15.8 µM (active). Also, in [17], the outcome was inactive.

For `O=C(c1ccc(Cl)cc1)c1ccc(Cl)cc1`, the Potency result in [1], in assay [2], in assay [6], in assay [8], in [9] and in assay [15] was “inactive” throughout. Also, the max response is 24.6% in assay [5]; 6.29% in assay [7]; -11.4% in [10]; 7.91% (inactive) in assay [11]; -1.26% (inactive) in assay [18]; -5.32% (inactive) in [19]. For the same compound, the max response in assay [14] is -7.2% (inactive); in assay [16] it was 0.85% (inactive). In addition, the activation in [12] was 1.57% (inactive). Further, the compound was called inactive in assay [17].
